Test systems include DU-145 prostate; K-562 leukemia; MALME-3M melanoma; MDA-MB-231 breast; RXF 393 renal; SF-268 CNS; SF-295 CNS; SF-539 CNS; UACC-257 melanoma; M14 melanoma; HCT-15 colon; SNB-75 CNS; SNB-19 CNS; U251 CNS; PC-3 prostate; SK-MEL-5 melanoma; UACC-62 melanoma; LOX IMVI melanoma; SK-MEL-28 melanoma.
Common to all, as to assay: NCI-60 one-dose screen, 48 h (100 = growth as untreated, 0 = no growth, -100 = all killed)
Conditions in all cases: 10 µM unless noted

The values below come from PubChem BioAssay (NCI).

Structures are written as SMILES. The panel holds about 83,000 compounds, 20% with a hit somewhere; the sample as a whole holds those more often.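 Activity criterion: percent growth below 10, measured after cells in 96-well plates were exposed to a single compound concentration for 48 hours.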 Values without a mark were called inactive. Active and inactive are the calls of the source.

As for `Cc1nc2cc(O)c(O)cc2cc1Oc1ccc(NC(=O)Nc2ccc(Cl)c(Cl)c2)cc1`, the growth in the experiment with DU-145 prostate is 60.3%; in the experiment with K-562 leukemia, 53.9%; in the experiment on MALME-3M melanoma, 85.2%; with MDA-MB-231 breast, 45%; with RXF 393 renal, 20.4%; in the experiment with SF-268 CNS, 65.5%. For the same molecule, the growth is 95.9% in the experiment on SF-295 CNS; 56.9% in the experiment on SF-539 CNS; 88.5% with UACC-257 melanoma; 80.7% in the experiment on M14 melanoma; 37.2% in the experiment on HCT-15 colon; 75.8% in the experiment with SNB-75 CNS. The growth was 49% in the experiment on SNB-19 CNS; 41.4% in the experiment with U251 CNS; 39.3% in the experiment on PC-3 prostate; -42.2% (active) in the experiment with SK-MEL-5 melanoma; 84.5% with UACC-62 melanoma; 0.463% (active) in the experiment with LOX IMVI melanoma. In the experiment on SK-MEL-28 melanoma, the growth is 79.1%.

With `Cc1nn(-c2ccccc2)c(N)c1N=C1NC(=O)/C(=C/c2ccc(Br)cc2)S1`, the growth in the experiment on DU-145 prostate was 96.4%; with K-562 leukemia, 58.8%; in the experiment on MALME-3M melanoma, 93.8%; with MDA-MB-231 breast it was 86%; in the experiment on RXF 393 renal it was 151%; in the experiment on SF-268 CNS, 81.6%. Further, the growth in the experiment on SF-295 CNS was 87.2%; with SF-539 CNS, 83.4%; in the experiment with UACC-257 melanoma, 111%; in the experiment with M14 melanoma it was 89.9%; with HCT-15 colon it was 81.5%; in the experiment on SNB-75 CNS, 85.2%. Further, the growth was 77.1% in the experiment with U251 CNS; 74% with PC-3 prostate; 99% with SK-MEL-5 melanoma; 77.6% in the experiment on UACC-62 melanoma; 90.4% in the experiment on LOX IMVI melanoma; 94.5% with SK-MEL-28 melanoma.

For the molecule `CC1=C2[C@@H](CC1)[C@]1(C)O[C@@](c3ccccc3)(C[C@H]1OC(=O)CO)[C@H]2OC(=O)/C=C/c1ccccc1`, the growth is 97.8% in the experiment with DU-145 prostate; 70.6% in the experiment with K-562 leukemia; 88.6% in the experiment with MALME-3M melanoma; 91.4% in the experiment with MDA-MB-231 breast; 36.2% in the experiment with RXF 393 renal; 33.1% in the experiment with SF-268 CNS. For the same molecule, the growth in the experiment on SF-295 CNS is 91%; in the experiment on SF-539 CNS, 111%; in the experiment on UACC-257 melanoma it was 103%; in the experiment with M14 melanoma, 96.8%; in the experiment on HCT-15 colon, 92.6%; with SNB-75 CNS it was -50.7% (active). In addition, the growth is 96.1% with SNB-19 CNS; 88.4% with U251 CNS; 63.2% in the experiment with PC-3 prostate; 88.9% in the experiment with SK-MEL-5 melanoma; 79% in the experiment on UACC-62 melanoma; 82.1% in the experiment on LOX IMVI melanoma. For the same molecule, the growth with SK-MEL-28 melanoma was 117%.

`COc1ccc(/C=C/C(=O)c2ccc(NC(=O)CSc3nc4c([nH]3)c(=O)n(C)c(=O)n4C)cc2)cc1OC`: the growth was 97.4% with DU-145 prostate; 79.3% in the experiment with K-562 leukemia; 95.9% in the experiment with MALME-3M melanoma; 84.4% in the experiment on MDA-MB-231 breast; 87.5% in the experiment with RXF 393 renal; 83% in the experiment with SF-268 CNS. The growth in the experiment on SF-295 CNS is 92.6%; with SF-539 CNS it was 80.1%; in the experiment with UACC-257 melanoma, 87.4%; in the experiment on M14 melanoma it was 92.5%; with HCT-15 colon, 89%; in the experiment on SNB-19 CNS, 62.5%. The growth is 49.6% in the experiment on U251 CNS; 94.6% in the experiment with PC-3 prostate; 92% in the experiment with SK-MEL-5 melanoma; 81.4% in the experiment with UACC-62 melanoma; 78.3% in the experiment on LOX IMVI melanoma; 95.7% in the experiment on SK-MEL-28 melanoma.

Turning to `C[C@]1(O)CC(=O)[C@]2(O)C3=C(C=C[C@]2(O)C1)C(=O)c1c(O)cccc1C3=O`, the growth with DU-145 prostate is -82.3% (active); with K-562 leukemia it was 5.36% (active); with MALME-3M melanoma, -96.7% (active); with MDA-MB-231 breast it was 30.2%; in the experiment on RXF 393 renal it was -85.3% (active); in the experiment on SF-268 CNS, 85.4%. Further, the growth in the experiment on SF-295 CNS is 89.8%; with SF-539 CNS it was 82.4%; with UACC-257 melanoma it was 77.3%; in the experiment on M14 melanoma, -24.8% (active); in the experiment with HCT-15 colon it was -45.5% (active); with SNB-75 CNS, 20%. Further, the growth is 101% in the experiment with SNB-19 CNS; 72.4% in the experiment with U251 CNS; 72.8% in the experiment with PC-3 prostate; -53.7% (active) in the experiment on SK-MEL-5 melanoma; 16.5% in the experiment with UACC-62 melanoma; -51.5% (active) with LOX IMVI melanoma. Moreover, the growth in the experiment on SK-MEL-28 melanoma was -37.4% (active).

Regarding `CC[C@]12C=CCN3CC[C@@]4(c5ccc(OC)cc5N(C)[C@H]4[C@@](O)(C(=O)OC)[C@@H]1OC(=O)CCC[P+](c1ccccc1)(c1ccccc1)c1ccccc1)[C@@H]32`, the growth with DU-145 prostate is 18%; in the experiment with K-562 leukemia it was 10.4%; with MALME-3M melanoma, -12.4% (active); in the experiment with MDA-MB-231 breast it was 1.29% (active); in the experiment on RXF 393 renal, 28.9%; in the experiment on SF-268 CNS, 19.2%. The growth in the experiment with SF-295 CNS is 23.3%; with SF-539 CNS it was 16.2%; with UACC-257 melanoma, -27.3% (active); in the experiment on M14 melanoma, 17.7%; with HCT-15 colon it was 101%; in the experiment with SNB-75 CNS it was -4.39% (active). Further, the growth with SNB-19 CNS is 11%; in the experiment on U251 CNS, 4.03% (active); in the experiment with PC-3 prostate, 2.13% (active); in the experiment on SK-MEL-5 melanoma, -91.5% (active); in the experiment on UACC-62 melanoma it was -59.3% (active); in the experiment with LOX IMVI melanoma, 8.81% (active). Besides, the growth with SK-MEL-28 melanoma was 20.9%.

`CS(=O)(=O)Nc1cc(-c2ccc3ncc(C#N)c(Nc4ccc(F)c(Cl)c4)c3c2)cnc1Cl`: the growth was 10.2% with DU-145 prostate; 16.2% with K-562 leukemia; -38.6% (active) with MALME-3M melanoma; -0.718% (active) in the experiment with MDA-MB-231 breast; -39.2% (active) in the experiment with RXF 393 renal; 8.18% (active) with SF-268 CNS. Further, the growth in the experiment on SF-295 CNS was -28.2% (active); in the experiment with SF-539 CNS, -27.4% (active); in the experiment with UACC-257 melanoma it was 4.72% (active); with M14 melanoma, 11.2%; in the experiment on HCT-15 colon it was 8.1% (active); with SNB-75 CNS, -6.88% (active). The growth with SNB-19 CNS was 14.3%; in the experiment on U251 CNS, -15.4% (active); with PC-3 prostate it was 8.23% (active); with SK-MEL-5 melanoma, -90% (active); in the experiment on UACC-62 melanoma, -10.7% (active); with LOX IMVI melanoma it was -53.7% (active). For the same molecule, the growth in the experiment on SK-MEL-28 melanoma was 5.07% (active).

For the molecule `CN(C)c1ccc(-c2nc(-c3ccccc3)c(-c3ccccc3)[nH]2)cc1`, the growth was 102% in the experiment with DU-145 prostate; 65.7% with K-562 leukemia; 107% with MALME-3M melanoma; 95.3% with MDA-MB-231 breast; 104% in the experiment with RXF 393 renal; 112% in the experiment on SF-268 CNS. The growth in the experiment on SF-295 CNS was 88.6%; in the experiment with SF-539 CNS it was 102%; with UACC-257 melanoma, 110%; with M14 melanoma, 82.7%; in the experiment on HCT-15 colon, 77.5%; in the experiment with SNB-75 CNS, 106%. In addition, the growth was 106% in the experiment with SNB-19 CNS; 103% with U251 CNS; 100% in the experiment with SK-MEL-5 melanoma; 97.7% in the experiment on UACC-62 melanoma; 88.7% in the experiment on LOX IMVI melanoma; 103% in the experiment with SK-MEL-28 melanoma.
